{
  "source": "paper PMC4336329",
  "about": "(PLoS ONE, 2015)",
  "note": "Among all 310,000 compounds or so, about 14,000 (4.5%) showed an effect of 50% or more. The effect is printed as a negative number. The entries come from a sample that favours strong results as a whole.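 Note: peak tail current of the secondary pulse compared with the same well before compound.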",
  "data": [
    {"target": "human ether-à-go-go-related gene (hERG) potassium channel (human, UniProt Q12809)", "sequence (Q12809 whole entry, looked up)": "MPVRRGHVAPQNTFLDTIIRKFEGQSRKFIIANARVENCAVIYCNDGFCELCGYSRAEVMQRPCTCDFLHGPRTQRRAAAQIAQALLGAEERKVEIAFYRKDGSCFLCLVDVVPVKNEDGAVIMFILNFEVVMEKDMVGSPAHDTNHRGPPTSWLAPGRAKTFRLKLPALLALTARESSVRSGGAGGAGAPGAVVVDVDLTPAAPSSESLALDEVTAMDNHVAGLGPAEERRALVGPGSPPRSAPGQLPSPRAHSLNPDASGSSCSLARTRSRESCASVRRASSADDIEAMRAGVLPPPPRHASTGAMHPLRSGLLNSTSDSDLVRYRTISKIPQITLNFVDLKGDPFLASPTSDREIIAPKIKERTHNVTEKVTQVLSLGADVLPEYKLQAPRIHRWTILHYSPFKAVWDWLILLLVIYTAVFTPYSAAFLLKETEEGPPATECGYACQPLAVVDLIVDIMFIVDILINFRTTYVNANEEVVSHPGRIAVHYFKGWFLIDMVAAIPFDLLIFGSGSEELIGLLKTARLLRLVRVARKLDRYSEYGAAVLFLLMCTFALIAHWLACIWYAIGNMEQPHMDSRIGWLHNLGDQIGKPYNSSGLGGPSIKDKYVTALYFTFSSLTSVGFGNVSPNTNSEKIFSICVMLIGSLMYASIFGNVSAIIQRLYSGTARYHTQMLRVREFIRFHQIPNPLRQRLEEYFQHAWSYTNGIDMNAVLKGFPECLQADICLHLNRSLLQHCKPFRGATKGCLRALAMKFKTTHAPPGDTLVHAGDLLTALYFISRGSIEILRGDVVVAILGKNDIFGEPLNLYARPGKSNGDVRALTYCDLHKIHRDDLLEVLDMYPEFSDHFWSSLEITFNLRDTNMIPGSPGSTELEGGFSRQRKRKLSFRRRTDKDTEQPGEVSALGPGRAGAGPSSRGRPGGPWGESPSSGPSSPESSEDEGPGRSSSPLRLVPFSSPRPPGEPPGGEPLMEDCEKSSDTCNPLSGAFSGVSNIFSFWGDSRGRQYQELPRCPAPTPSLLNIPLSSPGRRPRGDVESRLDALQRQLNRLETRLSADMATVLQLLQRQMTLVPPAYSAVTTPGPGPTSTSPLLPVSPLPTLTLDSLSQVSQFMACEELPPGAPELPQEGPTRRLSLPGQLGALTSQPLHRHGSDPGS", "assay": "primary screen, population patch clamp on CHO cells stably expressing hERG; higher = less effect of the substance", "units": {"hERG current change (%, negative = inhibition) at 10uM": "%"}, "values": [
      {"compound": "O=C(NCc1ccco1)c1cnc2ccccn2c1=O", "hERG current change (%, negative = inhibition) at 10uM": -3.03},
      {"compound": "Cn1c(=O)c2c(ncn2C)n(C)c1=O", "hERG current change (%, negative = inhibition) at 10uM": 10.1},
      {"compound": "O=C(NCCCc1ccccc1)c1ccc(CS(=O)Cc2ccccc2Cl)o1", "note": "(centres unmarked)", "hERG current change (%, negative = inhibition) at 10uM": -76.2},
      {"compound": "NC(=S)c1cnn2c(-c3cccc(C(F)(F)F)c3)ccnc12", "hERG current change (%, negative = inhibition) at 10uM": 14.2},
      {"compound": "Fc1cccc(Cl)c1Cn1nnc2c(-n3ccnc3)ncnc21", "hERG current change (%, negative = inhibition) at 10uM": 0.152},
      {"compound": "COc1cc(CN2CCC(n3nccc3NC(=O)c3ccc4c(c3)OCO4)CC2)ccc1O", "hERG current change (%, negative = inhibition) at 10uM": -6.7},
      {"compound": "CCOc1cc(C(=S)N2CCCCC2)ccc1OS(=O)(=O)c1ccc(Cl)cc1", "hERG current change (%, negative = inhibition) at 10uM": -1.37},
      {"compound": "COc1cc(NC(=O)CN2C3CCC2CC(O)(c2cccnc2)C3)cc(OC)c1", "note": "(centres unmarked)", "hERG current change (%, negative = inhibition) at 10uM": -60.9},
      {"compound": "CCN1CCN(CC(=O)Nc2cc(C(F)(F)F)ccc2OCCOC)CC1.O=C(O)C(=O)O", "hERG current change (%, negative = inhibition) at 10uM": -75.4},
      {"compound": "Fc1ccccc1CN(CCN1CCOCC1)C(=S)Nc1ccccc1Cl", "hERG current change (%, negative = inhibition) at 10uM": -6.77},
      {"compound": "CN(CC(=O)Nc1ccccc1Br)C(=O)c1cc2c(s1)CCCCC2", "hERG current change (%, negative = inhibition) at 10uM": -1.74},
      {"compound": "C=CCOc1ccccc1CN1CCCCCC1", "hERG current change (%, negative = inhibition) at 10uM": -18.9},
      {"compound": "CCCCNC(=O)CSc1nc2ccccc2n1S(=O)(=O)c1ccc(Br)cc1", "hERG current change (%, negative = inhibition) at 10uM": -0.913},
      {"compound": "Cc1ccc(C(=O)NCCCn2ccnc2)cc1[N+](=O)[O-]", "hERG current change (%, negative = inhibition) at 10uM": 4.53},
      {"compound": "Cc1ccccc1NC(=O)c1ccc(N/N=C/c2ccccc2O)c([N+](=O)[O-])c1", "hERG current change (%, negative = inhibition) at 10uM": 9.72},
      {"compound": "CCC(=O)c1ccc(N2CCN(C(=O)Cc3ccccc3)CC2)c(F)c1", "hERG current change (%, negative = inhibition) at 10uM": -36.5},
      {"compound": "CCCCNC(=S)Nc1ccc(F)cc1", "hERG current change (%, negative = inhibition) at 10uM": 20.6},
      {"compound": "COc1ccc(C(=O)N2CCC(C(=O)Nc3ccccc3OC)CC2)cc1", "hERG current change (%, negative = inhibition) at 10uM": -34.6},
      {"compound": "Cc1ccc(C)c(N(C(=O)CNC(=O)c2ccco2)C(C(=O)NC2CCCCC2)c2cccnc2)c1", "note": "(centres unmarked)", "hERG current change (%, negative = inhibition) at 10uM": 15.3},
      {"compound": "Cc1ccc(C(=O)N/C(=C\\c2sccc2C)C(=O)NCCCN2CCOCC2)cc1", "hERG current change (%, negative = inhibition) at 10uM": -17.7},
      {"compound": "Cc1c(Cl)cccc1NC(=O)C1CCCN(S(C)(=O)=O)C1", "note": "(centres unmarked)", "hERG current change (%, negative = inhibition) at 10uM": 22},
      {"compound": "Cl.Oc1cccc(Nc2nc(-c3ccccc3Cl)nc3ccccc23)c1", "hERG current change (%, negative = inhibition) at 10uM": 7.09},
      {"compound": "COc1ccc(NC(=O)c2cc3ccccc3o2)cc1OC", "hERG current change (%, negative = inhibition) at 10uM": -3.22},
      {"compound": "Cc1ccc(N2C(=O)C(CN(C)C)C2c2ccccc2)cc1", "note": "(centres unmarked)", "hERG current change (%, negative = inhibition) at 10uM": -33.1},
      {"compound": "O=C(c1ccco1)N1CCN(C(=O)C2Cc3ccccc3CN2S(=O)(=O)c2ccc(F)cc2)CC1", "note": "(centres unmarked)", "hERG current change (%, negative = inhibition) at 10uM": -70.6},
      {"compound": "O=C(NC(=S)NNC(=O)[C@H]1C[C@@H]1c1ccccc1)c1ccc(F)cc1", "hERG current change (%, negative = inhibition) at 10uM": 3.86}
    ]}
  ]
}
